PubChem BioAssay
Activity calls are given as the source filed them. No stated cut-off is given here; in the data, active means inhibition above about 33%; inactive means the rest.

Assay: VP16 transactivation reporter inhibitors, counter-screen for LRH-1 inverse agonist project, cell-based, luminescence, high throughput (AID 651615)
Settings: Gal4-VP16 luciferase reporter cells, at 3.6 µM, stronger effect = higher value

Row | Structure (SMILES) | inhibition
1 | COc1ccc(N=C2NN=C(c3c(C)[nH]c4ccccc34)CS2)cc1 | -7.14% (inactive)
2 | CC(C)Oc1cccc(-c2cc(C(=O)NN3CCOCC3)c3ccccc3n2)c1 | -17.7% (inactive)
3 | Cc1nn(CC(=O)NCCC2=CCCCC2)c(C)c1[N+](=O)[O-] | -0.8% (inactive)
4 | O=C(COc1cc2oc(=O)cc(-c3ccccc3)c2cc1Cl)NCCN1CCOCC1 | -2.31% (inactive)
5 | Cc1cc2oc(=O)cc(-c3ccccc3)c2c(C)c1-c1ccc(CO)cc1 | 16.8% (inactive)
6 | CCOc1ccc(Cc2nnc(SCC(=O)Nc3ccc(C(C)=O)cc3)[nH]c2=O)cc1 | -7.62% (inactive)
7 | O=C(Nc1ccc(N2CCOCC2)c(Cl)c1)c1ccc([N+](=O)[O-])o1 | -84.8% (inactive)
8 | Cc1cccc(CN2C(=O)CSc3ccc(C(=O)NC4CC4)cc32)c1 | -6.63% (inactive)
9 | O=C(NCc1cccc(C(F)(F)F)c1)c1cc(-c2ccccc2)nn1CC1CC(c2cccnc2)=NO1 (stereo not given) | 6.07% (inactive)
10 | CC(C)C(=O)Nc1ccc(C(=O)CN2C(=O)NC3(CCOc4ccccc43)C2=O)cc1 (stereo not given) | 7.98% (inactive)
11 | O=NN(CCc1ccncc1)c1ccc(OCc2ccccc2)cc1 | 50.5% (active)
12 | Cc1ccc(Nc2nc(-c3cccnc3)nc3ccccc23)cc1 | 14% (inactive)
13 | COc1cccc(C(=O)N/N=C2/SCC(=O)N2CCc2ccc(OC)c(OC)c2)c1 | -5.38% (inactive)
14 | Cc1cccc(C(=O)N[C@H](C(=O)Nc2ncc(C)s2)C(C)C)c1 | 8.22% (inactive)
15 | CCn1cc(Br)c(C(=O)Nc2ccccc2C(=O)OC)n1 | -5.16% (inactive)
